Screening data deposited in PubChem by several laboratories.
This is a sample that favours compounds with a hit; in the whole collection about 5.4% have one here.
Mdm2 MdmX PPI = inhibitors of human Mdm2-MdmX association, primary screen, cell-based, luminescence, split luciferase, SaOS-2, uHTS; Protein Mdm4 (Homo sapiens) + E3 ubiquitin-protein ligase Mdm2 (Homo sapiens), …; SaOS-2 split-luciferase Mdm2/MdmX complementation; inhibition, % at 8 µM; 3% of 330,000 active; AID 485346, 2010;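 active means inhibition of at least 50% at 8 µM in the primary screen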
Target sequence (O15151 whole entry, looked up): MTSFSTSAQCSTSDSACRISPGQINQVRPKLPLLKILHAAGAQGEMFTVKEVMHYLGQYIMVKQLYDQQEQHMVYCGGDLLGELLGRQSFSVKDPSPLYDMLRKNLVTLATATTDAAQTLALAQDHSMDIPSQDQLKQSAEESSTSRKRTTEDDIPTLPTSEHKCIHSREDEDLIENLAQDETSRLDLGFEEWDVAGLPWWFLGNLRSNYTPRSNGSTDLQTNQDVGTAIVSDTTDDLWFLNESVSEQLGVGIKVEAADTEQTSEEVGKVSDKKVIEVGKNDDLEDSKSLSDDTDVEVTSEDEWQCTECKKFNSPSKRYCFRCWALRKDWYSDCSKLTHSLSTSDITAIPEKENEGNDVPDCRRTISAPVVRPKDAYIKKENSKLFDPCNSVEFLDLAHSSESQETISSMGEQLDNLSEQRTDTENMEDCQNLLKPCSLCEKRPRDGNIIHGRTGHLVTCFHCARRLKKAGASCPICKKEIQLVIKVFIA
Target sequence (Q00987 whole entry, looked up): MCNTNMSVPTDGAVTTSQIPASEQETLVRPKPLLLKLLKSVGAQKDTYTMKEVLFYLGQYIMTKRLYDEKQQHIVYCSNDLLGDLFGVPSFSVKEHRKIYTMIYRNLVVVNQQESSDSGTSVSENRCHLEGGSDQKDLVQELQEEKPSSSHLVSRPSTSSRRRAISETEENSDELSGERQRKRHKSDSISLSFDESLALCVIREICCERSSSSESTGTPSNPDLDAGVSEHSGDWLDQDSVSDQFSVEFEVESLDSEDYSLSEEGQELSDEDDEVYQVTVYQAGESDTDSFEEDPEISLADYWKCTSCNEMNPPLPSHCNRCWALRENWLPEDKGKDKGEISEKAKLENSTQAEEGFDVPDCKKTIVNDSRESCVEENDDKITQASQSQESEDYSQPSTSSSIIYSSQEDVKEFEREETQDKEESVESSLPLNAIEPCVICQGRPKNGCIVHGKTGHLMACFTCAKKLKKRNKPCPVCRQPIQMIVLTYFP
CSC inhib = cancer stem cell viability inhibitors, primary screen, luminescence; cancer stem cell-like cells viability; inhibition, % at 7.5 µM; 1.1% of 300,000 active; AID 2717, 2010; in the data active means inhibition above about 75%; inconclusive means no clear call, values can overlap the other calls; tested in HMLE shEcad cells
SKKanGAS inh = S. pyogenes SKKanGAS growth inhibitors in kanamycin, primary screen, streptokinase expression inhibitor project, SKKanGAS strain, BacTiter-Glo luminescence; 6 h; inhibition, % at 7.5 µM; 1.3% of 300,000 active; AID 1662, 2009;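 active means mean replicate score, as percent of positive control median, at least 50; inconclusive means mean below 50 but one replicate at or above 50; inactive means mean and every replicate below 50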;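 further: strain carries kanamycin resistance gene driven by streptokinase promoter and grows in 40 µg/ml kanamycin; loss of luminescence reflects streptokinase promoter inhibition or plain growth inhibition; 0% = median of DMSO wells and 100% = positive control at its reference dose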
Calb FLC = C. albicans growth inhibition with fluconazole, primary screen, CaCi-2 strain, Alamar Blue fluorescence; C. albicans CaCi-2 (fluconazole-resistant clinical isolate) + fluconazole, 48 h; growth inhibition, % (no concentration beside the values); 0.57% of 300,000 active; AID 1979, 2009;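 active means growth inhibition above about 58% in most replicates, limit read from the data, passing the limit was not always enough; inconclusive means exactly half the replicates above a set limit; inactive means most replicates below a set limit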;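 further: all wells also contain fluconazole at 8 µg/ml as a sub-toxic cotreatment; 0% = median of DMSO wells and 100% = median of geldanamycin control wells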
MPTP block = mitochondrial permeability transition pore inhibitors, primary screen, biochemical, isolated mouse mitochondria, absorbance; Ca2+ swelling absorbance, 30 min; inhibition, % at 10 µM; 1.4% of 360,000 active; AID 602449, 2012;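 active means inhibition of 50% or more, scaled per plate between neutral and stimulator controls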;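 further: 0% = DMSO wells given calcium and 100% = 1 mM EGTA wells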
Beta cell apopt = inhibitors of cytokine-induced beta cell apoptosis, primary screen, luminescence; AID 435005, 2010; 0.8% of 300,000 active; protection from apoptosis, % (test concentration not listed); INS-1E cytokine-induced death, ATP luminescence, 48 h; percent of positive-control rescue, neutral wells zero;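 active means Every replicate reaches about 75%, or at least half do and their mean reaches it too, limit read from the data; inconclusive means At least half of replicates reach the limit but their mean does not; inactive means Under half of replicates reach the limit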;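 further: 0% = cytokine-treated negative control wells and 100% = positive control rescue; higher means more ATP so stronger rescue from cytokine killing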
Mdm2-MdmX conf = Mdm2-MdmX complex disruptors, retested hits, confirmation, luminescence, single concentration; shares compounds with Mdm2 MdmX PPI; Mdm2-MdmX binding, luminescent assay; inhibition, % at 8 µM; 55% of 10,000 active; in the data active means inhibition above about 40%
FLuc counter = full-length luciferase signal inhibition, confirmation, counter-screen for Mdm2/MdmX interaction inhibitor project, cell-based, single concentration, SaOS-2 | shares compounds with Mdm2 MdmX PPI | SaOS-2 full-length luciferase counterscreen, luminescence | inhibition, % at 8 µM | 77% of 6,200 active | AID 504607, 2011;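 active means mean inhibition at 8 µM reaching about 37%, which flags the compound as non-specific, limit read from the data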;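 further: p53-null SaOS-2 cells with luciferase driven by a doxycycline-inducible promoter; compound on cells about two nights before reading with doxycycline added after day one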
* hit, by the source's call; ? = inconclusive; · = no result shown.

SMILES	Mdm2 MdmX PPI	CSC inhib	SKKanGAS inh	Calb FLC	MPTP block	Beta cell apopt	Mdm2-MdmX conf	others
COC(=O)c1cc(C(=O)N2CCN(c3cccc(C)c3C)CC2)cc([N+](=O)[O-])c1	55*	57	12	16	-1	2	48*	FLuc counter=54*
O=C(NCCC1=CCCCC1)C1CCN(S(=O)(=O)c2ccccc2C(F)(F)F)CC1	14	9	1	0	-1	6	·
CN(C)/C=C/c1onc(-c2c(Cl)cccc2Cl)c1C#N	19	7	7	3	2	8	·
CC(=O)Nc1sc(N)nc1-c1ccccc1	-1	-1	-3	15	-1	-9	·
Cc1ccc(C2CC(c3cccs3)=NN2C(=O)CSC2=NCCS2)cc1 (stereo unspecified)	55*	3	21	-5	-1	-9	28
Cc1ccc(C(O)(c2ccccc2)c2ccccc2C(C)N(C)C)c(C)c1 (stereo unspecified)	62*	21	3	37	3	-13	25
CCCn1c(=S)[nH]c2cc(C(=O)N(CCO)Cc3ccccc3)ccc2c1=O	5	-18	7	-2	-1	-1	·
O=C(NN1CCOCC1)c1ccc(F)cc1	40	-13	-3	2	-1	-10	·
Cc1ccc(CN(c2ccc(C(=O)N3CCc4ccccc4C3)cc2)S(C)(=O)=O)cc1	-24	-6	3	1	-1	9	·
COc1ccc(NC(=O)NC(=O)c2cc(OCC(F)(F)F)ccc2OCC(F)(F)F)cc1	20	9	10	1	10	-1	·
O=C(Nc1nnc(C2=COCCO2)o1)c1cccc([N+](=O)[O-])c1	-15	9	1	1	-1	·	·
CCN1C(=O)C(=Cc2cccc(OC)c2Oc2ccc([N+](=O)[O-])cc2[N+](=O)[O-])SC1=S	100*	77*	9	4	0	99*	95*	FLuc counter=28
O=C(CCCN1C(=O)/C(=C\c2cccc(Br)c2)SC1=S)Nc1cccnc1	100*	47	8	46	8	-6	86*	FLuc counter=24
COc1ccc(-c2ccc(OC)c([C@H]3[C@H]4C=CC[C@@H](C)[C@@H]4C(=O)N3Cc3ccccc3)c2)cc1OC	58*	61	30	1	-1	16	-10
N#Cc1c(N)[nH]c2ccc(Sc3ccccc3)cc12	·	·	·	·	46	·	·
Cc1ccccc1N(CC(=O)NC(C)(C)C)C(=O)CCC(=O)Nc1nccs1	19	-7	-1	0	0	-1	·
O=C(CSc1ncnc2ccccc12)NCCc1ccccc1	-8	8	-4	-36	0	-1	·
CCOc1ccc(CNC(=O)Cn2nc(C)n3nc(-c4ccccc4)cc3c2=O)cc1	97*	-10	36	33	-2	-4	15
Cc1cc(C)c(C#N)c(SCC(=O)C(C)(C)C)n1	2	·	1	18	0	·	·
COc1cc(-c2nc3ccccn3c2NCc2ccccc2)ccc1SC1CCCCC1	67*	21	28	29	8	16	-12
CCn1c(NC(=O)c2ccccc2)nc2ccccc21	-8	7	23	30	-1	6	·
Cc1cccn2c(=O)c3cc(C(=O)NCCN4CCOCC4)c(=N)n(Cc4ccc(F)cc4)c3nc12	81*	-12	1	29	0	15	78*	FLuc counter=35
N#C/C(=N\Nc1ccc(Cl)cc1)C(=N)N1CCCCCC1	-135	10	5	-2	1	0	·
C#CC(=O)N(c1cccc(OC)c1)C(C(=O)NC1CCCC1)c1cccs1 (stereo unspecified)	97*	6	1	7	0	94*	100*	FLuc counter=52*
